From the supplement of paper PMC11482750
± gives the standard deviation of the averaged measurements.

How the values were obtained:
Test in all cases: control-subtracted net OSN firing rate; higher = stronger neuronal activation
Conditions in all cases: odorant dilution (vol/vol): 1/100
[1] = compound: CC(=O)OCCc1ccccc1 [phenethyl acetate]
Method in brief: (§1)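 Single sensillum recordings were taken from palp or antennal olfactory sensory neurons of 1–5-day-old fed females of Scaptomyza species or of D. melanogaster wild-type, mutant or at1 empty-neuron lines expressing Or42a homologs. Odorants (1:100 vol/vol in mineral oil or dimethyl sulfoxide) were pulsed for 1 s into 16 ml/min filtered air. Replicate means are given of spikes counted over 0.5 s from 0.2 s after onset, after background subtraction, doubling and solvent correction.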

[2] = compound: CC12CCC(C1)C(C)(C)C2=O [fenchone]
Method in brief: as §1

[3] = compound: CCCCC(C)O [2-hexanol]
Method in brief: as §1

[4] = compound: CCc1ccc(O)c(OC)c1 [4-ethylguaiacol]
Method in brief: as §1

[5] = compound: COC(=O)c1ccccc1O [methyl salicylate]
Method in brief: as §1

[6] = compound: COc1ccccc1O [guaiacol]
Method in brief: as §1

[7] = compound: OCCc1ccccc1 [phenethyl alcohol]
Method in brief: as §1

Row | Target | control-subtracted net OSN firing rate [1] [spikes/s] | control-subtracted net OSN firing rate [2] [spikes/s] | control-subtracted net OSN firing rate [3] [spikes/s] | control-subtracted net OSN firing rate [4] [spikes/s] | control-subtracted net OSN firing rate [5] [spikes/s] | control-subtracted net OSN firing rate [6] [spikes/s] | control-subtracted net OSN firing rate [7] [spikes/s]
1 | S. pallida pb1b-like | -5.67 ± 17 | -4.33 ± 7 | -9 ± 8.8 | 90 ± 36 | 1.33 ± 16 | 8.67 ± 28 | 0.667 ± 14
2 | S. pallida pb3b-like | -18.7 ± 18 | -17 ± 12 | -5.67 ± 12 | -9.33 ± 13 | 14.7 ± 24 | -12.7 ± 18 | -9.33 ± 19
3 | Canton-S (D. melanogaster) pb2b | -3.43 ± 6.8 | -6.86 ± 10 | -2.57 ± 8.5 | -1.43 ± 7.1 | 10.6 ± 10 | 145 ± 52 | 1.14 ± 10
4 | S. hsui pb1a-like | 13.3 ± 16 | -0.333 ± 6.4 | 96 ± 27 | 13.7 ± 5.3 | 14.7 ± 17 | 16 ± 8.3 | 29.7 ± 22
5 | S. montana pb1a-like | 6.33 ± 9.6 | 0 ± 12 | 123 ± 17 | -0.333 ± 2.9 | 5.67 ± 11 | 26.3 ± 13 | 82.7 ± 34
6 | S. montana pb3b-like | -2.67 ± 9.3 | -1 ± 4.7 | 4 ± 7.7 | -3.67 ± 9.5 | 2.33 ± 11 | -1.67 ± 5.4 | -3.67 ± 8.9
7 | Canton-S (D. melanogaster) pb3b | 153 ± 48 | -2.83 ± 8.6 | 1.5 ± 8.7 | 0 ± 8.9 | 0.833 ± 6.5 | -2.5 ± 6.4 | 1.33 ± 8.5
8 | S. hsui pb3a-like | -5.67 ± 12 | -7 ± 11 | 145 ± 27 | -3.33 ± 10 | 8 ± 8.1 | -5.33 ± 14 | -0.333 ± 7.4
9 | S. pallida pb2a-like | 5 ± 5.3 | 137 ± 13 | 5.67 ± 6.6 | 5.33 ± 4.8 | 6.33 ± 3.9 | 6.67 ± 4.8 | 9.67 ± 8.8
10 | Canton-S (D. melanogaster) pb1b | -2 ± 8.4 | 1.33 ± 9.9 | -6.67 ± 6.2 | 110 ± 36 | -3.78 ± 12 | 38 ± 29 | 4.67 ± 5.4
11 | S. hsui pb2b-like | 3 ± 4.9 | 0.667 ± 7.2 | 20 ± 18 | 1.67 ± 2.9 | 103 ± 43 | 111 ± 23 | 17.3 ± 21
12 | S. montana pb1b-like | 5 ± 7.6 | 2.33 ± 18 | -16.3 ± 10 | 109 ± 14 | 7.67 ± 11 | 24.7 ± 14 | -7 ± 20
13 | S. flava pb2a-like | 3 ± 11 | 213 ± 48 | 5.67 ± 11 | 1.67 ± 6.6 | 3 ± 8.7 | 0 ± 13 | 1.33 ± 4.7
14 | S. flava pb1b-like | -3.67 ± 9.3 | 2 ± 13 | -26.7 ± 21 | 97 ± 18 | -5.33 ± 20 | 9.67 ± 7.5 | -6 ± 20
15 | S. pallida pb3a-like | -17.3 ± 8.2 | -13 ± 14 | 94.3 ± 19 | -8 ± 7.3 | 6.33 ± 15 | -11.7 ± 15 | -15.7 ± 12
